Values joined by “and” are separate entries in the source; they are usually repeats but may differ in a detail not shown here. Equal entries are not always repeated. The whole screen tested about 16,000 compounds, of which about 2,600 (16%) were called active. Another 20% or so got no clear call; they are omitted. The call rests on the fitted dose curve; in most records, active means well fitted curve in the direction sought with a large enough effect; inconclusive means small, poorly fitted or top-dose-only effect, or effect the other way; inactive means no such curve, though single readings can be large or run the other way. A selection follows.
target: Cytochrome P450 2D6 (Homo sapiens) (UniProt P10635); test: Cytochrome panel assay with activity outcomes; details: recombinant CYP, pro-luciferin dealkylation, luminescence, p450-cyp2d6; series mostly up to 57.1 µM
On the % scale 0 is the no-effect control and ±100 the full control effect.

Chain of Cytochrome P450 2D6 (Homo sapiens) (P10635 whole entry, looked up): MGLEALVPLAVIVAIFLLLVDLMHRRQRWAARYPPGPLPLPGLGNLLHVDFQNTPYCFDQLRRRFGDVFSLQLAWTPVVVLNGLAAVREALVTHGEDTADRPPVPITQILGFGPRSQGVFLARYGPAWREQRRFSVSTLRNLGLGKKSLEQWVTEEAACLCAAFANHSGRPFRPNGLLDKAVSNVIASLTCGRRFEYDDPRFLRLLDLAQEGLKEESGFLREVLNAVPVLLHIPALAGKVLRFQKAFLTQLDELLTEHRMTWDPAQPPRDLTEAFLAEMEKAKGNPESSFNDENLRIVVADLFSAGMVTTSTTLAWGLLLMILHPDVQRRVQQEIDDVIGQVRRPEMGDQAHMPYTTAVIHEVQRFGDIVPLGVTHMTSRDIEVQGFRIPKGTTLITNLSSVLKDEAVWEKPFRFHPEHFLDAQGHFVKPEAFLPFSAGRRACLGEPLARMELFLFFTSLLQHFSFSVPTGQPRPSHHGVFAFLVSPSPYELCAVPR

AC50, active:
Cc1ccc(C)c(C(=O)CN2C3=NCCCN3c3ccccc32)c1 0.01 µM
CN1CCc2cc(Cl)c(O)cc2[C@H](c2ccccc2)C1 0.631 µM
C=CC[n+]1c(-c2ccc(C)cc2)csc1NNC(=O)Nc1ccccc1 3.16 µM
Cc1c(Cl)cccc1NC(=O)c1ccc(-n2ccnc2)nc1 0.0316 µM
CC(C)(C)NCC[C@@H](O)c1cc(C(F)(F)F)nc2c(C(F)(F)F)cccc12 0.316 µM
COC(=O)c1ccc(NC(=S)NC2CCCCC2)cc1 15.8 µM
c1coc(CN2CCN(C(c3cccs3)c3nnnn3C3CCCC3)CC2)c1 (stereo unspecified) 1.26 µM
CC(C)c1ccc2c(c1)C(c1ccc(N3CCOCC3)cc1)=NNC(c1cccs1)=N2 7.08 µM
COc1ccc(CNc2ncnc3ccc(-c4cccnc4)cc23)c(OC)c1 10 µM
Cc1ccc(-n2c(-c3ccc(Br)cc3)c[n+]3c2CCc2ccc4cccnc4c2-3)cc1 1.41 µM
COc1ccc(O[C@H]2C=C[C@@H](c3ccccc3)O[C@H]2COC(=O)CC/C(C)=N/O[C@@H]2O[C@H](COC(C)=O)[C@H](OC(C)=O)[C@H](OC(C)=O)[C@H]2OC(C)=O)cc1 3.16 µM
COCC(=O)N1CCC[C@@]2(CCN(C(c3ccccc3)c3ccccc3)C2)C1 6.31 µM
CCCCOc1ccc(C(=O)CCN2CCCCC2)cc1 5.01 µM
CN(Cc1ccco1)c1ccnc(-c2cccnc2)n1 7.94 µM
O=C(CSCc1ccc(Cl)cc1)Nc1ccc2c(c1)OCCO2 3.98 µM
CN(C)CC[C@H](c1ccc(Br)cc1)c1ccccn1 15.8 µM and 25.1 µM
COc1ccccc1-c1nc(NCCNC(C)=O)c2ccccc2n1 6.31 µM
O=C(CCN1CCCCC1)c1csc2ccccc12 1 µM
c1ccc(-c2nnc(SCc3nc4ccccc4[nH]3)n2Cc2ccco2)cc1 6.31 µM
O=c1ccc(NS(=O)(=O)c2ccc(Cl)cc2)cn1Cc1ccc(Cl)c(Cl)c1 7.94 µM

AC50, inactive:
CC1CCCC(NC(=O)CCn2c(=O)oc3ccccc32)C1C (stereo unspecified)
Cc1nc(/N=C(\N)Nc2ccccc2)nc2ccccc12
CCSc1c(C(=O)NC)ccc2c1C(=O)c1ccccc1C2=O
CCCCC[C@H](O)c1cccc(OCc2ccc3ccccc3n2)c1
CC1(C)CC(=O)c2cn3ncnc3nc2C1
Cc1nc(SC2CC(=O)N(c3ccc([N+](=O)[O-])cc3)C2=O)nc2c1CCCC2 (stereo unspecified)
CN1C(=O)/C(=C\c2ccccc2)Sc2ccc(C(=O)N3CCN(c4ccccn4)CC3)cc21
COc1cccc(C(=O)N2N=C(c3cccc(OC)c3)CC2(O)C(F)(F)F)c1 (stereo unspecified)
NC[C@@H]1O[C@H](C23CC4CC(CC(C4)C2)C3)Cc2c1ccc(O)c2O
CSc1nc2c(c(C(F)(F)F)n1)CC(C)CC2 (stereo unspecified)
CN(C(=S)NC(=O)c1ccccc1Br)C1CCCCC1
CCCSc1nc(C)cc(C)c1C(N)=O
Cn1cc(-c2nc3cnc(Oc4cccc(Cl)c4)nc3n(CCC#N)c2=O)c2ccccc21
O=C(Nc1cccc(C(F)(F)F)c1)c1n[nH]c(Cn2cncn2)n1
O=C(Nc1cc(C(F)(F)F)ccc1N1CCCCC1)c1ccc(Br)o1
CCCCNC(=O)C(=O)NC(C)CCc1ccccc1 (stereo unspecified)
CC(=O)Nc1ccc2c(c1)OCCOCCOc1cc(NC(C)=O)ccc1OCCOCCOCCO2
Cc1ccccc1C(=O)N1CCN(c2ccc([N+](=O)[O-])c(NCc3ccco3)c2)CC1
CCOc1ccc2nc(NC(=O)c3ccc(S(=O)(=O)N4CCOCC4)cc3)sc2c1
O=C(Oc1ccccc1)N1CCC2(CCCN(c3ccc(-c4ccccc4)cc3)C2)CC1
O=C(O)c1cc2cc(Cc3cccnc3)ccc2o1
O=C(COc1ccc(Cl)cc1)NCCC1=CCCCC1
NC(=NCCC[C@H](N)C(=O)O)NO
CCn1c(C)nc2cc(S(=O)(=O)C(F)F)ccc21
O=C(CCn1c(=S)[nH]c2ccccc2c1=O)NCCCN1CCOCC1
Cc1cc(N)n2ncc(-c3ccc(Cl)cc3)c2n1
COc1cccc(=O)c2c(C)n(-c3cc(C)cc(C)c3)c(C)c12
O=C(NC1CCCCC1)c1ccc(COCC(F)(F)F)o1
O=C1CN(C(=O)c2ccc(Br)o2)C(c2ccc(F)cc2)c2cc(Cl)ccc2N1 (stereo unspecified)
C[C@H]1NC(=O)NC1=O
O=C(Nc1cc2c(oc1=O)CCCC2=O)c1ccc(Cl)cc1
Cc1ccnc(NS(=O)(=O)c2ccc(N)cc2)n1
COc1c(C)c2c(c(O)c1C/C=C(\C)CCC(=O)O)C(=O)OC2
COc1cc(-c2ccc(=O)[nH]n2)ccc1OC(F)F
COCC(=O)N1CCC2(CC1)CN(Cc1ccc(C#N)cc1)C2
Cc1oc(-c2cccc(Cl)c2)[n+]([O-])c1C
COc1cccc(-c2[nH]nc3c2C(c2ccsc2)C(C#N)=C(N)O3)c1 (stereo unspecified)
O=C(N/N=C\c1cn(-c2ccccc2)nc1-c1ccccc1)c1ccc2c(c1)OCO2
COC(=O)C1=C(C)NC(C)=C(C(=O)OC(C)C)[C@H]1c1cccc2nonc12
COc1ccc(C(F)(F)F)cc1N/C=C\c1nnnn1-c1ccccc1
O=C(O)C1CCN(c2ncccn2)CC1
N#Cc1cccc(-c2nccc(NCc3cccnc3)n2)c1
Cc1ccc(C(=O)NNC(=O)c2cc3cc4ccccc4nc3s2)cc1
O=C(OCCN1CCCCC1)c1c[nH]c2ccccc12
CCOC(=O)c1cnc2cc(-c3ccc(C)cc3)nn2c1-c1ccccc1
CNC(=S)Nc1ccc(Nc2ccccc2)cc1
CCOC(=O)c1nnc(-c2ccccc2)nc1NCc1ccccc1
Cc1ccc(C)n1N1C(=O)/C(=C\c2ccc(Cl)cc2)SC1=S
S=C(Nc1ccccc1)Nc1ccc(OCc2ccccc2)cc1
COC(=O)c1c(C)nc2ccccc2c1C(=O)O
Cc1cccc(C)c1NC(=S)NC(=O)CCc1ccccc1
CCOC(=O)N1CCC(NC(=O)c2cc(S(=O)(=O)N3CCCC3)cn2C)CC1
Nc1nnc(C(c2ccccc2)c2ccccc2)s1
CN(C)c1ccc(-c2noc(C3CCN(S(=O)(=O)c4cccc(C(=O)O)c4)CC3)n2)cc1
COc1ccc(C(=O)NCc2cn3ccccc3n2)cc1
CC1CC2=C(NC(=S)NC2c2ccc(F)cc2)/C(=C/c2ccc(F)cc2)C1 (stereo unspecified)
O=C(Nc1ccc(OC(=O)c2cccnc2)cc1)c1cccnc1
N#Cc1cccc(NC(=O)N2CCCC3(CCN(C(=O)c4cnccn4)CC3)C2)c1
NS(=O)(=O)c1cc2c(cc1Cl)N[C@@H](CC1CCCC1)NS2(=O)=O
CC(=O)N1CC2(CC2)CC1c1ccccc1 (stereo unspecified)
C=CCc1cccc2cc(C(=O)N(CC)CC)c(=O)oc12
CC1CCN(C(=O)CN(C)S(=O)(=O)c2cccc3nsnc23)CC1
NCCCCNCCCN
C=CCn1c(P(=O)(O)c2ccccc2)nc2ccccc21
CC(C)NC[C@@H](O)COc1cccc2ccccc12
COc1ccccc1CN1C(=O)c2ccncc2C1=O
COc1ccc(C(=O)Nc2cc(Cl)ccc2OC(=O)c2ccc(OC)cc2)cc1
CS(=O)(=O)Nc1cccc(-c2cncnc2-n2ccnc2)c1
C=CCn1c(SCc2ccccc2)nc2scc(-c3ccc(C)o3)c2c1=O
CC1(C)C2([N+](=O)[O-])CN3CC1([N+](=O)[O-])CN(C2)C3c1ccccc1 (stereo unspecified)
Cc1ccc(S(=O)(=O)N2CCC(C(=O)NCCCOC(C)C)CC2)cc1
COc1ccc(N2C(=O)NC(NC(=O)c3ccncc3)(C(F)(F)F)C2=O)cc1 (stereo unspecified)
COCCn1c(=O)cnc2cnc(Oc3ccc(OC)cc3)nc21

activity, negative = inhibition, inactive:
NC(Cc1ccccc1)=NCC(=O)O 9.41% [at 11.4 µM]
CC1(C)CC(=O)C(C(c2cccc(O)c2O)C2C(=O)CC(C)(C)CC2=O)C(=O)C1 -12.6% [at 11.4 µM]
CC[C@@H]1CC(=O)N(SC[C@H](N)C(=O)O)C1=O 7.85% [at 11.4 µM]
Cc1ccc(S(=O)(=O)N[C@H](C(=O)O)C(C)C)cc1 3.72% [at 11.4 µM]
CC(=O)[C@H]([C@@H](c1ccccc1)N1CCOCC1)N1CCOCC1 -3.05% [at 11.4 µM]
COc1ccc(-c2ccc3c(n2)CCCN3C[C@H](O)CN2CCCc3nc(-c4ccc(Br)cc4)ccc32)cc1 -3.82% [at 11.4 µM] and -13% [at 11.4 µM]
O=C(O)CSc1cc(-c2ccccc2)nc2ccccc12 3.96% [at 11.4 µM]
Cc1ccc2c(c1)N[C@H](c1ccc(C(=O)O)cc1)c1cccn1-2 -2.93% [at 11.4 µM]

From PubChem BioAssay AID1851 (National Center for Advancing Translational Sciences (NCATS), 2009)
